Assay results: PubChem BioAssay (Tox21)
Inconclusive results are not listed. Entries that show only a call come without a potency. Active and inactive are the calls of the source. Calls come from the whole dose curve; as a rule, active = well fitted activation curve with a large enough effect in the signal ratio in the repeat runs (not every such curve was filed as active); inconclusive = weak or mixed curves, or effect the other way; inactive = flat fitted curve, though single readings scatter; the % refers to the signal ratio.

Assay: qHTS assay to identify small molecule agonists of the endoplasmic reticulum stress response signaling pathway (AID 1159516)
Settings: ESRE-bla HeLa, ER stress beta-lactamase reporter, 5 h; series mostly up to 61 µM
Text: National Center for Advancing Translational Sciences [NCATS]
NIH Chemical Genomics Center [NCGC]
U.S. Environmental Protection Agency [EPA]
National Institutes of Environmental Health Sciences [NIEHS]
National Toxicology Program [NTP]
U.S. Food and Drug Administration [FDA]
Endoplasmic Reticulum (ER) plays an important role in cellular signaling, protein folding/maturation, stress response, lipid biosynthesis, calcium storage and release etc. Under stress conditions, proteins in ER misfold or unfold, and leading to the expression of ER stress responsive genes. ER stress has been associated with a variety of pathophysiological conditions such as cancer, inflammation, neurodegenerative diseases, diabetes, ischemic heart disease etc. To identify the compounds that induce ER stress response, an ER stress reporter cell line, CellSensor ESRE-bla HeLa (Life Technologies, Carlsbad, CA) containing a beta-lactamase reporter gene under control of the Endoplasmic reticulum Stress Response Element (ESRE) was used to screen Tox21 10K compound library.
Tox21 Assay Protocol Summary:
ESRE-bla HeLa cells were dispensed at 1,500 cells/6 uL of assay medium per well into black wall/clear-bottom 1536-well plates using a Multidrop Combi (ThermoFisher Scientific, Waltham, MA) dispenser. After the assay plates were incubated at 37 C and 5% CO2 for an overnight, 23 nL of compounds dissolved in DMSO, positive controls or DMSO only was transferred to the assay plate by a Pintool station (Kalypsys, San Diego, CA). The assay plates were incubated at 37 C and 5% CO2 for 5 hr. One uL of LiveBLAzer B/G FRET substrate (Life Technologies) was added using a Flying Reagent Dispenser (Aurora Discovery, San Diego, CA) and the plates were incubated at room temperature for 2 hr. Fluorescence intensity (405 nm excitation, 460 nm and 530 nm emissions) was measured using an Envision plate reader (PerkinElmer, Shelton, CT).
Potency is the fitted concentration of half-maximal effect.

Structure (SMILES)	Potency	activation
O[C@@H](c1cc(C(F)(F)F)nc2c(C(F)(F)F)cccc12)[C@H]1CCCCN1	inactive	–
Cc1cn[nH]c1	inactive	–
c1cc2c3c(c1)ccc1cccc(c13)C2	inactive	–
CC(C)=C1CC[C@@H](C)CC1=O	inactive	–
c1ccc(Nc2cccc3ccccc23)cc1	inactive	–
CCCCCCC(C)Nc1ccc(Nc2ccccc2)cc1 (stereo not given)	inactive	–
CCCCCCCC/C=C/CCCOC(C)=O	inactive	–
CCc1ccc(O)c(C(C)(C)C)c1	inactive	–
NCCCC(O)(P(=O)(O)O)P(=O)(O)O	inactive	–
CC1CCCCN1CCCOC(=O)c1ccc(OC2CCCCC2)cc1 (stereo not given)	inactive	–
CCCCCCCCCCCCCCCC	inactive	–
Cc1cccc(Br)c1	inactive	–
C/C=C/C=N/NC(=O)c1ccncc1	inactive	–
CCC(C)(C)c1cc(O)c(C(C)(C)CC)cc1O	3.89 µM (active)	–
CCCCCCCCCCCC(=O)N(CC)CC	inactive	–
O=C(O)c1cccc(Cl)n1	inactive	–
CNC(=O)c1cc(Oc2ccc(NC(=O)Nc3ccc(Cl)c(C(F)(F)F)c3)cc2)ccn1	inactive	–
O=C(O)Cc1ccc(OCCNC[C@H](O)c2ccccc2)cc1	inactive	–
CC(C)(C)C1=CC(=O)C=C(C(C)(C)C)C1=O	inactive	–
C[C@@H]1CC[C@H]2C(C)(C)[C@H]3C[C@@]12CC[C@@]3(C)O	inactive	–

Structure (SMILES)	Potency	activation
CN(Cc1cc(Br)cc(Br)c1N)C1CCCCC1	inactive	–
CC(CN(C)C)CN1c2ccccc2CCc2ccccc21 (stereo not given)	inactive	–
c1cc(OCC2CO2)cc(OCC2CO2)c1 (stereo not given)	inactive	–
O=S(=O)(O)CCCN1CCOCC1	inactive	–
NC(=O)c1ccccc1N	inactive	–
Oc1ccc(-c2ccc(O)cc2)cc1	inactive	–
O=C(c1ccccc1)c1cc(Cl)ccc1O	inactive	–
NC1(c2ccc(-c3nc4ccn5c(=O)[nH]nc5c4cc3-c3ccccc3)cc2)CCC1	inactive	–
C=CC(=C)CCC=C(C)C	inactive	–
CCN1CCN(c2cc(-c3ccc(F)cc3)c3c(n2)CCCCCC3)CC1	inactive	–
O=C1Nc2ccc(Cl)cc2[C@@](C#CC2CC2)(C(F)(F)F)O1	inactive	–
CC(NCCC(c1ccccc1)c1ccccc1)c1ccccc1 (stereo not given)	inactive	–
N[C@@H](CSSC[C@H](N)C(=O)O)C(=O)O	–	-7.2% [at 0.628 µM] (inactive)
CC(C(O)c1ccccc1)N(C)CCOC(c1ccccc1)c1ccccc1 (stereo not given)	inactive	–
CCCCOc1ccc(C(=O)CCN2CCCCC2)cc1	inactive	–
O=Cc1ccc(F)cc1	inactive	–
C=CC(=O)OCC(O)COc1ccccc1 (stereo not given)	inactive	–
CCN(CC)CCOC(=O)C1(C2CCCCC2)CCCCC1	inactive	–
COCC(=O)O[C@]1(CCN(C)CCCc2nc3ccccc3[nH]2)CCc2cc(F)ccc2[C@@H]1C(C)C	inactive	–
CC(=O)Oc1ccc(C2(c3ccc(OC(C)=O)cc3)Oc3ccccc3NC2=O)cc1	inactive	–
